High-throughput results (PubChem BioAssay)
This is a sample that favours compounds with a hit; in the whole collection about 1.8% have one here.
AGP1 TOR yeast: modulators of AGP1-GFP expression in yeast TOR pathway, primary screen, cell-based, multiplex flow cytometry, S. cerevisiae, MLPCN library; GFP response vs DMSO, % at 10 µM; 3 h; GFP as percent of DMSO wells; 320,000 tested, 0.02% active; AID 2066, 2009;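 active means GFP response relative to DMSO above a set limit, near screen average plus 3 SD, cut at about 150% in these data; inconclusive means fewer than 70 cells counted for the yeast strain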;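 further: median GFP channel fluorescence of the gated AGP1 strain per well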
Myeloid diff MLP: induction of myeloid progenitor differentiation, primary screen, cell-based, flow cytometry, MLPCN library. 360,000 tested, 1% active. AID 624256, 2012. ER-HoxA9 myeloid progenitors, lysozyme-GFP differentiation. calls only at 10 µM;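 active means normalized GFP-positive differentiation at or above the plate's own cutoff, the solvent-only control mean plus 3 SD; inconclusive means no clear call, values can overlap the other calls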;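 further: cells exposed to compound for four days before flow analysis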
MEP2-GFP yeast: modulators of MEP2-GFP levels in yeast, primary screen, S. cerevisiae, multiplex flow cytometry, MLPCN library; AID 2016, 2009; 330,000 tested, 0.51% active; S. cerevisiae MEP2-GFP strain, 3 h; 100% = DMSO control level; GFP response vs DMSO, % at 10 µM;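 active means GFP response versus DMSO above a set limit, roughly screen mean plus 3 SD, cut at about 180% in these data; inconclusive means fewer than 70 cells counted for a yeast strain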;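 further: median GFP fluorescence of the barcode-gated MEP2-GFP cells per well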
CIT2 TOR yeast: modulators of CIT2-GFP expression in yeast, primary screen, S. cerevisiae, GFP fusion, multiplex flow cytometry, MLPCN library; GFP response vs DMSO, % at 10 µM; S. cerevisiae CIT2-GFP strain, 3 h; 100 means same as DMSO wells; 320,000 tested, 0.065% active;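 active means GFP response relative to DMSO above a set limit, near the screen mean plus 3 SD, cut at about 150% in these data; inconclusive means Fewer than 70 cells measured for a yeast strain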;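 further: ratio of well median GFP fluorescence to mean of DMSO wells on the plate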
LAP4-GFP MLPCN: modulators of LAP4-GFP expression in yeast, primary screen, S. cerevisiae, multiplex flow cytometry, MLPCN library; 3 h; median GFP as percent of DMSO wells; GFP response vs DMSO, % at 10 µM; 320,000 tested, 0.34% active;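 active means GFP response vs DMSO above a set limit, about the screen mean plus 3 SD, cut at about 150% in these data; inconclusive means under 70 cell events counted for the yeast strain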
RPL19A-GFP yeast: RPL19A-GFP expression modulators in yeast, primary screen, cell-based, S. cerevisiae, multiplex flow cytometry, MLPCN; S. cerevisiae RPL19A-GFP strain, 3 h; stronger effect = lower value; percent response vs DMSO, % at 10 µM; 330,000 tested, 0.3% active;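 active means percent response vs DMSO below 50%; inconclusive means fewer than 70 events counted for the yeast strain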;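 further: median channel GFP fluorescence of the barcoded RPL19A-GFP strain; ratio of sample median GFP to plate DMSO average so 100% = DMSO; lower means less RPL19A-GFP as with rapamycin TOR inhibition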
Starred values were filed as active, the others as inactive; i = inactive; u = inconclusive; x = no result given; + = active, no number; ! = repeats disagree; [ ] = remark or other dose.

SMILES	AGP1 TOR yeast	Myeloid diff MLP	MEP2-GFP yeast	CIT2 TOR yeast	LAP4-GFP MLPCN	RPL19A-GFP yeast
O=C(Nc1ccccc1C(F)(F)F)c1ccccn1	94	i	98	97	97	99
CC1Cc2cc(-c3csc(NC(=O)Cc4ccccc4)n3)ccc2N1S(C)(=O)=O (configuration not stated)	101	+	103	98	97	97
O=C(NCCNS(=O)(=O)c1ccccc1)N1CCOCC1	103	i	95	94	93	93
CCOc1ccccc1N(CC(=O)Nc1cccnc1)S(C)(=O)=O	x	i	552*[may fluoresce violet]	u	98	40*[may fluoresce violet]
COc1ccc(S(=O)(=O)Nc2c(O)c3ccccc3oc2=O)cc1	92	+	98	104	89	104
COc1cc(C(=O)ON=C2C3CC4CC(C3)CC2C4)cc(OC)c1OC	52	i	107	180*	155*	91
O=C(CSc1nc(=O)n2ccccc2n1)N1CCCCCC1	113	i	96	101	114	98
C[C@@H]1ON(C)[C@H]2C[C@H]3c4[nH]c5ccccc5c4CCN3C[C@@H]12	x	+	x	x	x	x
Cn1c(SCC(=O)Nc2ccc3c(c2)OCCO3)nnc1C(F)(F)F	98	i	97	96	98	98
O=C(COC(=O)c1cnccn1)c1ccc(OC(=O)c2ccccc2)cc1	97	i	103	107	104	102
Cc1ccnn1CC(=O)N/N=C/c1ccc([N+](=O)[O-])s1	96	+	98	108	134	99
CCOC(=O)c1ccccc1NC(=O)CSc1nnc(C(C)C)n1CC	96	i	98	96	98	97
C/C(=N\NC(=O)CN1CCN(Cc2ccc(C)cc2)CC1)c1ccncc1	102	i	101	98	96	105
CCS(=O)(=O)C1=NN2C(=N)/C(=C\c3ccc(OC(=O)c4ccco4)c(Br)c3)C(=O)N=C2S1	114	x	102	111	97	106
C[C@]12CCC(=O)CC1=CCC1C3CC=C(C#N)[C@@]3(C)CC[C@@]12O (some centres not stated)	95	+	111	96	96	103
Cc1ccc2[nH]c3c(=O)n(CC(=O)Nc4ccccc4N4CCN(C)CC4)ncc3c2c1	u	i	258*[may fluoresce violet]	u	56	43*[may fluoresce violet]
O=C(Cc1nc2ccccc2[nH]c1=O)c1ccccc1	x	+	x	x	x	x
CCCC(=O)C1=C(O)C(C(=O)OC)C(C)(C)CC1=NCc1ccccc1 (configuration not stated)	98	i	102	97	88	97
C/C(=N\OC(=O)c1ccc(Br)cc1)c1ccccn1	96	i	87	94	94	100
Cc1cc(S(=O)(=O)N2CCCCC2CCNC(=O)C(=O)NC2CC2)ccc1F (configuration not stated)	106	i	95	100	101	96
S=c1[nH]nc(-c2cc3c(s2)-c2ccccc2CC3)o1	78	i	128	118	122	91
COc1ccc(N2CCN(C(=O)COC(=O)/C=C/c3ccc(C(F)(F)F)cc3)CC2)cc1	90	+	96	89	94	90
CCOc1ccccc1N1C(=O)c2ccc(S(=O)(=O)c3ccc(C(=O)O)cc3)cc2C1=O	103	i	106	100	97	102
CCC(=O)N1CCc2cc(S(=O)(=O)NCCC(=O)Nc3ccc(OC)cc3)ccc21	103	i	91	100	100	97
CCOC(=O)CSc1nc2ccc(C)cc2cc1C#N	94	i	101	93	112	97
SMILES	AGP1 TOR yeast	Myeloid diff MLP	MEP2-GFP yeast	CIT2 TOR yeast	LAP4-GFP MLPCN	RPL19A-GFP yeast
COCCCn1c(O)c(/C=C2\N=C(C#N)C(=Nc3ccc(C)cc3)O2)sc1=S	u	i	756*[may fluoresce violet]	u	77	41*[may fluoresce violet]
CC(C)c1ccc(N(C)C(=O)Cc2c(C(=O)O)n(C)c3ccccc23)cc1	97	+	99	85	105	101
Cc1cccnc1NS(=O)(=O)c1ccccc1	x	i	x	x	x	x
Cn1nc(-c2ccccc2)c(C(O)c2ccc(Cl)cc2)c1Cl (configuration not stated)	94	i	103	86	117	99
O=C(Nc1ccccc1)Nc1ccc(O)c2ccccc12	107	x	96	100	119	95
CS(=O)(=O)N1N=C(c2ccc(Br)cc2)CC1c1cccs1 (configuration not stated)	93	i	95	99	116	90
COc1ccc(CC(=O)NC(=S)Nc2cccc(C)c2)cc1	94	+	89	92	113	97
N#Cc1cccc(-c2csc(C(O)c3ccco3)n2)c1 (configuration not stated)	x	i	x	x	x	x
Nc1nc(NCCOCCO)nc(Nc2cccc(F)c2)c1[N+](=O)[O-]	105	i	116	109	105	115
Cn1c(/C=C/c2ccccc2)nc2ccccc2c1=O	84	i	94	85	91	97
O=C(CSc1nnc(COc2ccc(Cl)cc2)o1)NC1CC2CCC1C2 (configuration not stated)	19	x	253*[may fluoresce violet]	u	76	64
O=C(Nc1ccc2[nH]c(=O)[nH]c2c1)c1cc(F)c(F)cc1Cl	102	i	103	95	103	96
Cn1cnnc1SCC(=O)Nc1nc(-c2ccc(F)cc2)cs1	122	i	254*	217*	199*	116
O=C(c1ccc(CSCc2ccccc2F)o1)N1CCN(c2ccc(N3CCOCC3)nn2)CC1	111	i	118	101	107	101
CSc1ccccc1C(=O)Nc1ncn[nH]1	101	i	117	109	99	101
Cc1nc(Nc2cnc(/C=C/c3cc(C(=O)Nc4cccc(C(F)(F)F)c4)ccc3C)cn2)cc(N2CCNCC2)n1	12	x	198*[may fluoresce violet]	u	107	45*[may fluoresce violet]
O=C(CCN1C(=O)[C@H]2CC=CC[C@H]2C1=O)NCc1nc(-c2ccc(Cl)cc2)no1	96	i	102	91	92	95
